The full ranking holds about 4,000 sequences; the median of “arbitrary fluorescence units” is about 830, and the highest 2% start at about 6,500. The sample holds the highest values, similar sequences and a random draw of the others, so the mix is not that of the screen.
target: RUNX1 (UniProt Q01196); test: RUNX1 binding intensity (PBM fluorescence), RUNX1 alone (arbitrary fluorescence units); higher = stronger binding; conditions: RUNX1 concentration 2 nM; ETS1 concentration 0 nM
Method: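 gcPBM on 36-bp genomic-derived probes (partner site mutated) containing one RUNX1 site and no ETS1 site. Recombinant human RUNX1 (2 nM) was incubated alone or with ETS1 (25 nM) and detected by anti-RUNX1 antibody fluorescence. Values are medians over 4 replicate spots (not normalised). The probes sit in constant array flanks that are not printed.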

Chain of RUNX1 (Q01196 whole entry): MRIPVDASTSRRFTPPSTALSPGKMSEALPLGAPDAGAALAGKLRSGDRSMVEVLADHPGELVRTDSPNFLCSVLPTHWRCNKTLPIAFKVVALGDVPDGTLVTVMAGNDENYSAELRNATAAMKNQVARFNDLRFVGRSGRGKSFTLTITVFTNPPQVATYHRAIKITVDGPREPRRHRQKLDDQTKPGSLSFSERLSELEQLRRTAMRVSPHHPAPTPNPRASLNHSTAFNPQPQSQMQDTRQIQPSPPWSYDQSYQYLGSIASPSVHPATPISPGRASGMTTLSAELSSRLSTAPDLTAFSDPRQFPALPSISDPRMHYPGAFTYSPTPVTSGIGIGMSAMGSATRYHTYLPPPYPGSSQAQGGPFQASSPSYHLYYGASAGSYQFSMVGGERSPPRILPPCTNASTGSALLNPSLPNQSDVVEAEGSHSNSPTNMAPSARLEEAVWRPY

Sequence | RUNX1 binding intensity
CCAGCATGTGGGCTCTGAACCTGAAGCAACAGGCTC | 796
TACCTAGACCCTTGCCGCCCTTACCGCGGCCAGACA | 901
CGTTTACTGTCTGGGACTGCGCCCACGCGGTCACGT | 871
GAGGAGGAGGTGCGCTGGCTGTTCTGCTGCGGGCCG | 704
GCTGCGGCGGCGGCGAAGAGACAACCTCCGCTGGAA | 793
TCGGGAGGTGGCATGCTGACTCACCTGTGGCTTGTT | 797
GCCGTGAATGCGGGCTCTCCTGCCGTAAGCTGCCCC | 824
AGTTGCATACGCGGTATTGGGCAGGCAATGGCAGGG | 738
TTGCACTCTGCGGGGACGGGAGAAGGAACGAAAAAT | 805
TCCGCTTCTGTGGTCTGATCTTGCTGGGGCTGAACC | 1090
GTAGCCGGGTGTTACGGAGCGCTGCGGGCAAAGCAG | 671
AGCTGAGGTCGCGGTGCAGCAGCAGCAAACGTGATA | 1010
GAGGCGTTGCCGCCTCCTTTTCGCGGTTGCCTTCTC | 988
TGAAGGCAATTGACGAACACGTGACGCGGTCGGGCG | 721
GGTCTGCGGCGCGCGGGATGCTGGGCAATGTAGTTT | 784
TCAAGAAAACAGTAAACTCTCAAAACCAAGTTCTGA | 736
TTGCCGTAACCACTTTATCCACCTCCTTTTTCACGA | 2720
AATTAAATTGTGGTAGATAGTAAAAGGACGTAGTTA | 943
TCACAATCGCCCACAAAGACAGCAAGTAACTGTCAG | 892
TCCTCCGTTCCCGTAGTTCCGAGTTGCGGTTTCTCC | 7620
AAAACGCGCAAATACGGTGGCTGCGGCCCGCGGGCA | 693

Sequence | RUNX1 binding intensity
CGTCCCCGCAAAGCCGCGGCAGAAACTCCCGGCGGT | 1270
GGGCAGGCCGTATGTGGGAGACCACAAAGCCCAAGG | 787
TTACAGGGGCCGGGAGTGGCCTGCGGGCGGAGAAGT | 738
ACGAGGTTTCGTGCAGGCTCCAGCCGAGACCACATC | 744
GGCGCCTCTTTGCGCCCCCGCCCACAATCGAGCGCA | 826
GTTTTCAAGGCAGCAAGTGGCTGTGGTGGCACGGAG | 837
GCCCCTCTTTCTGACTCACACAACCGCCTCTAGTCT | 1540
ACAGACAGCAGCCTGAGCTCGTGGTTAGAACACCCT | 796
GGTCTGGAGGACGTTTGCAGCTGCTGTGGGTGGTGG | 787
TTGTGGTAGGGAAATCCACTTACCCCCTCCTCATGT | 808
GAGTGGGCGGTAACTCGCAGGCCGAACGTGACGCAA | 740
ACTGTGCGTTGAGGTCGTCCGCCATCTGCTGCAGCT | 745
GGTGTTACACCGCAGCCTTCCATGAAGGGGCAGGGG | 1220
GTGACCACTGCCTAGTTACTGCCAGCTGAACGAAGG | 729
GCAACCGCACTCCGAAAGCTCTGGGCCTGAAGAGTC | 943
AAGAAAGGTTCCAGCCTGCGCCCTGCTACCGCGGCG | 738
CTCCTGCGGCGACACGCCTAGCAGACGGCGCAAGGC | 773
CCCCACATACGGGGGCCGGGGCCGGGCTGTGGGCTT | 755
CAACGCTTGCCGACCGCCAGCAGGAGGTGGTGGGCG | 755
AACTTGTGGGGTTTTCTTCTGATCTTGCTCCCCGCT | 998
AGATTCTAGGCAGTGTCTGTAGCCGCAGCTGAGGGT | 736

Sequence | RUNX1 binding intensity
ACCTGATGCCGGGGCACCGCCAGATGTGGCCACGAG | 872
ATAACTTGCGGCAAATGCTGGAGGCAGTACCGCCTT | 840
CTACCGGGAGTGCGGGTCGCGCTTCAGGCGGCGTCC | 724
CAGGCTGCTTCAGGCGCGCGGCAGAGCGGTCAGAGC | 716
TGGCTACCCGAAAGGCGCGTTGGCTGCGGCTACGCA | 733
CATGACCTCCTCGCACAAGAATGCGGGGGTGGGGGT | 1050
ACTTGACTGCCTGTGGGGTGTGTGGTGTCTGCACTT | 822
TTTAATTCTGTGGTTAGAAGTAAAAGGACGTAAAGG | 3370
ATTTCCATTTACGGACTCTTCTCCTGCCCGCAGGGC | 1020
TAGGTCTGTGGGTGACGTCTGTTTACTGTGATTGAA | 842
ATGCCAAGGGACCTCCCTCCACAACCGCCCCCAGCT | 930
AACCCCTTGCACCGCGGACACAGCTTCTTCTTCCCC | 1080
TCAGAACTTGGTTTTGAGAGTTTACTGTTTTCTTGA | 785
CATTCATGTGGCTTATAGGCACACCCTGCCTGCCTA | 824
TCAAAGCTGCGGGGTTTCATTGCCTGTTCCTGAACA | 693
GTGGCGCGGTGGGGCGCGGACCCGAAACTGCCAAGT | 706
AGACTAGAGGCGGTTGTGTGAGTCAGAAAGAGGGGC | 724
GGTGGACCTGTGGTTTGCAACACAGAAAGAGGTGGC | 1580
CTCTCCAGACCGCGCATTTTGGGTCTCGGAGGAGGT | 735
GACAGTTTTCGGGCCTAGTTTGCGGCTGCTCCTGCC | 891
GGAGGAAGGCAGCAAAGAAAGAGGTGGTTTCGGCAC | 783
